SKKanGAS inh: S. pyogenes SKKanGAS growth inhibitors in kanamycin, primary screen, streptokinase expression inhibitor project, SKKanGAS strain, BacTiter-Glo luminescence; 6 h; inhibition, % at 7.5 µM; hit rate 1.3% among 300,000; AID 1662, 2009;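 active = mean replicate score, as percent of positive control median, at least 50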;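 note: strain carries kanamycin resistance gene driven by streptokinase promoter and grows in 40 µg/ml kanamycin; loss of luminescence reflects streptokinase promoter inhibition or plain growth inhibition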
NALP3 yeast inh: NALP3 inflammasome inhibitors in reconstituted yeast, primary screen, luminescence, uHTS. inhibition, % at 10 µM. Yeast reconstituted NLRP3/ASC/caspase-1, beta-gal luminescence, 24 h. hit rate 0.39% among 330,000;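 active = inhibition of 50% or more; inactive = inhibition below 50%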
tim10-1 inh: growth inhibitors of tim10-1 mutant yeast, primary screen, luminescence, uHTS; S. cerevisiae tim10-1 ts strain growth, BacTiter-Glo, 24 h; hit rate 2.2% among 330,000; inhibition, % at 20 µM; AID 463190, 2010;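 active = inhibition of at least 40%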;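 note: mutant grown at 25 °C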
TIM10 inh: growth inhibitors of isogenic TIM10 control yeast, primary screen, counter-screen for tim10-1 yeast inhibitor project, luminescence, uHTS. S. cerevisiae TIM10 strain growth, BacTiter-Glo luminescence, 24 h. inhibition, % at 10 µM. hit rate 1.4% among 330,000;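 active = inhibition of 40% or more at the single tested concentration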;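 note: wild-type TIM10 isogenic control strain grown at permissive 25 °C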
NALP1 yeast inh: NALP1 inflammasome inhibitors in reconstituted yeast, colorimetric, S. cerevisiae, triplicate retest; inhibition, % at 10 µM; hit rate 0.61% among 280,000; S. cerevisiae NALP1/ASC/caspase-1 growth, X-gal OD620, 72 h; in the data active = inhibition mostly above about 24%, no sharp cut-off; inactive = mostly below about 32%
tim23-1 inh: growth inhibitors of tim23-1 mutant yeast, primary screen, luminescence, uHTS; S. cerevisiae tim23-1 growth, BacTiter-Glo luminescence, 24 h; inhibition, % at 20 µM; hit rate 1.3% among 330,000; AID 463212, 2010;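 active = growth inhibition of the mutant yeast at or above 50%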;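 note: temperature-sensitive mutant grown at 25 °C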
tim10-1 conf: growth inhibitors of tim10-1 mutant yeast, confirmation, single concentration, luminescence, S. cerevisiae; shares compounds with tim10-1 inh; S. cerevisiae tim10-1 ts strain growth, BacTiter-Glo, 24 h; inhibition, % at 20 µM; hit rate 56% among 7,400; AID 463213, 2010;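 active = inhibition of yeast growth at or above a set limit in either of two repeat tests at 20 µM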;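 note: tim10-1 mutant grown at permissive 25 °C to find synthetic lethal compounds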
Each line names hits and unclear results; the compound was inactive in the other large screens (follow-up assays come after a bar, where shown). Only some compounds are listed: those with a hit (about 4.9% of all), similar ones and a draw of the others.

CCn1cc(Br)c(C(=O)Nc2ccc(C(=O)OC(C)C)cc2)n1	tim10-1 inh 41 | tim10-1 conf 34
CCCOc1ccc(CNC(=O)c2ccc3nc(N4CCOCC4)sc3c2)cc1	none
CCOc1ccc(C(C)C)cc1S(=O)(=O)n1ccnc1C	tim10-1 inh 41 | tim10-1 conf inactive
CN1CCN(c2nc(Nc3ccc(F)cc3)nc(Nc3ccc(F)cc3)n2)CC1	none
Cc1ccc(-c2cc3c(nn2)-c2ccccc2C3=O)cc1	none (no result: NALP1 yeast inh)
C=CCC[C@H](Cc1ccc(F)cc1)C(=O)OC[C@@H](NC(=O)[C@@H](CC=C)CC(=O)N(CCO)Cc1ccccc1)C(C)(C)C	none (no result: SKKanGAS inh, NALP1 yeast inh)
CC(=O)c1c(O)c2ccccc2n(C)c1=O	none
N#C/C(=C\c1ccc(OCC(N)=O)cc1)C(=O)NC1CC1	none
CCOC(=O)C1=C(N)Oc2ccc3ccccc3c2C1c1ccc(O)c(OC)c1 (stereo not given)	tim10-1 inh 40 | tim10-1 conf inactive
COc1ccc(CNC(=O)C[C@H]2C(=O)N(C3CCCCC3)C[C@@H]2Cc2ccccc2)cc1	none
CCOC(=O)c1c(NC(=O)CN2C(=O)NC(C)(c3ccc(OC(F)F)cc3)C2=O)sc(C)c1C (stereo not given)	tim10-1 inh 42.7 | tim10-1 conf inactive
Cc1ccc(SCCNC(=S)Nc2ccc(C)cc2C)cc1	tim10-1 inh 44 | tim10-1 conf inactive
CC(=O)Nc1ccc(S(=O)(=O)NC(C)(C#N)C2CC2)cc1 (stereo not given)	none
Fc1ccc(Nc2nc(N3CCOCC3)c3ccccc3n2)cc1	none
CC1CCCN(C(=O)C(=O)c2cn(CC(=O)N3CCCCCC3)c3ccccc23)C1 (stereo not given)	none
Cc1ccc(F)c(NC(=O)c2c(-c3ccccc3)noc2C)c1	tim10-1 inh 47 | tim10-1 conf 43
Cc1cc(S(=O)(=O)N2CCOCC2)ccc1OCC(=O)Nc1ccc(F)cc1F	none
CCc1ccc(-n2nc3cc(C)c(N)cc3n2)cc1	none
O=C(CCl)N1CCN(S(=O)(=O)c2ccc3ccccc3c2)CC1	tim10-1 inh 40 | tim10-1 conf 33
CN(C)C(=O)N1CCN(S(=O)(=O)c2ccc3ccccc3c2)CC1	none
CCCCNC(=O)CC(C(=O)N1CCc2ccccc21)n1ccnc1 (stereo not given)	none
COc1cccc(-c2noc(N)c2C#N)c1	tim10-1 inh 52 | tim10-1 conf 44
CC(C)(C)NCC(O)COc1cccc2c1CCC(=O)N2 (stereo not given)	none (no result: SKKanGAS inh, NALP1 yeast inh)
Clc1ccc(-c2nnc(COc3ncnc4ccccc34)o2)cc1	none
Cc1cccc(NC(=O)CSc2nnc(-c3ccncc3)n2CC2CCCO2)c1 (stereo not given)	none
O=C1c2ccc(-c3ccc(F)cc3OCc3ccccc3)cc2S(=O)(=O)c2cccc(C(=O)N3CCCC3)c21	none (no result: SKKanGAS inh, NALP1 yeast inh)
COc1ccc(C(=O)NCCc2c[nH]c3ccccc23)cc1[N+](=O)[O-]	none
C(=N\N(Cc1ccccc1)c1ccccc1)/c1ccco1	none
Cc1cc(NC(=S)Nc2ccccc2)ccc1Br	tim10-1 inh 41.3 | tim10-1 conf inactive
O=c1nc(/C=C/c2ccc(-c3ccc(F)cc3)o2)cc(C(F)(F)F)[nH]1	tim10-1 inh 47 | tim10-1 conf 31
CNC(=S)NNC(=O)Cc1ccc(OC)cc1	none
Cc1ccc(/C=C/C(=O)OCC(=O)N(CC(C)C)c2c(N)n(Cc3ccccc3)c(=O)[nH]c2=O)o1	none (no result: NALP1 yeast inh)
CCC(CC)NC(=O)COn1nnc2ccc(S(=O)(=O)N3CCOCC3)cc21	none (no result: NALP1 yeast inh)
COc1ccc(CCNC(=O)NC23CC4CC(CC(C4)C2)C3)cc1	tim10-1 inh 45 | tim10-1 conf 35
Nc1nnc(-c2ccccc2)s1	tim10-1 inh 92 | tim10-1 conf inactive
COc1ccccc1C(=O)Nc1nc2cc3c(cc2s1)OCCO3	tim10-1 inh 43 | tim10-1 conf inactive
Cc1c(Br)c([N+](=O)[O-])nn1C(C)C(=O)N1CCCc2ccccc21 (stereo not given)	tim10-1 inh 40 | tim10-1 conf 37
Cc1cccc2c1N(CCOc1ccc(C(C)(C)C)cc1)C(=O)C2=O	tim10-1 inh 46.1 | tim10-1 conf 33.0
CCCCOc1cccc(C(=O)NC(=S)Nc2cccnc2)c1	tim10-1 inh 43.3 | tim10-1 conf inactive
Oc1c(CN2CCCC(C(F)(F)F)C2)cc(Cl)c2ccccc12 (stereo not given)	tim10-1 inh 42 | tim10-1 conf inactive
COc1ccc(N2CCC(CNC(=S)Nc3cc(C)cc(C)c3)C2)cc1 (stereo not given)	none (no result: NALP1 yeast inh)
NC(=O)NC(=O)C(Nc1ccc(N2CCCCC2)cc1)c1ccccc1 (stereo not given)	none
Cc1nn(Cc2c(F)c(F)c(F)c(F)c2F)c(C)c1NC(=O)c1ccc(COc2ccccc2Cl)cc1	none (no result: NALP3 yeast inh, tim10-1 inh, TIM10 inh, tim23-1 inh)
Cc1c(Cl)cccc1NC(=S)/C(=C(\[O-])c1ccc(Cl)s1)[n+]1ccccc1	tim10-1 inh 47.1 | tim10-1 conf 36.5
O=C(O)CCSc1nc2ccccc2s1	none
C(=N\n1cnnc1)/c1cn(Cc2ccccc2)c2ccccc12	tim10-1 inh 49 | tim10-1 conf inactive
Cc1cc(C)c2sc(NC(=O)c3ccc([N+](=O)[O-])o3)nc2c1	tim10-1 inh 56 | tim10-1 conf 54
COc1ccc(N2CCN(C(=O)NC34CC5CC(CC(C5)C3)C4)CC2)cc1	tim10-1 inh 48 | tim10-1 conf inactive
CCC1=NN2C(=N)/C(=C\c3cccn3-c3ccc(OC)cc3)C(=O)N=C2S1	none
CCOCCCNC(=O)c1ccc(NC(=O)C2=CSCCO2)cc1	none
O=C(O)c1ccc(CP(=O)(c2ccccc2)c2ccccc2)cc1	none
N#Cc1nc(-c2ccccc2F)oc1NCc1cccc2c1OCO2	tim10-1 inh 52 | tim10-1 conf inactive
COc1ccc(Cl)cc1NC(=O)CN(C)C(=O)CCSc1ccc(C)cc1	none (no result: SKKanGAS inh, NALP1 yeast inh)
O=C(Nc1cccnc1)OC1CCCCC1	tim10-1 inh 43 | tim10-1 conf inactive
CN(CC1COc2ccccc2O1)C(=S)Nc1ccccc1 (stereo not given)	tim10-1 inh 42 (no result: NALP1 yeast inh) | tim10-1 conf inactive
CC12C(=O)N(c3ccc(OC(=O)c4ccco4)cc3)C(=O)C1C1c3ccccc3C2c2ccccc21 (stereo not given)	none
O=c1c(Cl)c(N2CCCCC2)cnn1-c1nc2ccccc2[nH]1	none
Cc1[nH]n(-c2ccccc2)c(=O)c1C(c1cccc([N+](=O)[O-])c1O)c1c(C)[nH]n(-c2ccccc2)c1=O	tim10-1 inh 42 | tim10-1 conf inactive

Assay outcomes as filed in PubChem.
